# From the OligoGym collection
# Legend:
# Assay in all cases: pooled miR-30 sensor sort-seq; sequence = guide strand
# Conditions in all cases: shRNA
# [1] = target: CTCFL
# [2] = target: CTBP2
# [3] = target: CT47A1
# [4] = target: CYLC1
# [5] = target: DCPS
# [6] = target: DNAJC13
# [7] = target: DNMT3L
# [8] = target: DPRX
# [9] = target: DUSP5
# [10] = target: EAPP
# [11] = target: DUSP3
# Further: reference of the scale not given here.
sequence,measurement,setting,value
TTGAATTATGTAAAACATCTTT,sensor-assay potency score (higher = more potent),[1],-0.709
TATCCTGCAACTCCACAGCTTC,sensor-assay potency score (higher = more potent),[1],-1.14
TTTGGGGACATTTTCGCCGTGT,sensor-assay potency score (higher = more potent),[1],-0.126
TAAAATATGACGCTGAATCCAA,sensor-assay potency score (higher = more potent),[2],-0.138
TGCATCCTTCTCTTTTTCTTGT,sensor-assay potency score (higher = more potent),[3],-0.624
TTGAGATTGCAGTGCAAGGAGA,sensor-assay potency score (higher = more potent),[2],-0.597
TAGAGTCCGCTGTCTCTTCCAC,sensor-assay potency score (higher = more potent),[2],-0.12
TTGTGAGTCACTGGGATGCCTC,sensor-assay potency score (higher = more potent),[2],-1.08
TAAAGGTGAACCTTGCTCCTAT,sensor-assay potency score (higher = more potent),[1],0.214
TTCGTTTAGAACCTTCTCGTGG,sensor-assay potency score (higher = more potent),[2],-0.189
TTAGAAGTTGCTTCTGTCGGAA,sensor-assay potency score (higher = more potent),[1],-0.207
TTATGTTCGTTGAGATTGCAGT,sensor-assay potency score (higher = more potent),[2],-0.485
TTTCTTTGAAATATCCAGCTAC,sensor-assay potency score (higher = more potent),[1],0.55
TACCTTCACAAATTCTGTCCAA,sensor-assay potency score (higher = more potent),[2],-0.0172
TGTTCTTTCTCTTCCTCGCCTG,sensor-assay potency score (higher = more potent),[3],0.234
TCGTTTAGAACCTTCTCGTGGA,sensor-assay potency score (higher = more potent),[2],0.661
TTATTTTCTAGTCTAATCTAGT,sensor-assay potency score (higher = more potent),[1],-0.371
TTCTGTCCAATCGCTGTCTCTT,sensor-assay potency score (higher = more potent),[2],-0.623
TCTGCGTCTGGTTCCTCTGTGG,sensor-assay potency score (higher = more potent),[3],-0.289
ATTTAGTGACTTCCTCTGGGGC,sensor-assay potency score (higher = more potent),[3],-0.669
TTTATGTTTCTTCTCACTCTGC,sensor-assay potency score (higher = more potent),[1],-0.0954
TCGCTGTCTCTTGACTTTGTGC,sensor-assay potency score (higher = more potent),[2],-1.38
TTGCTGGTCTATTACTGACCAA,sensor-assay potency score (higher = more potent),[2],-0.982
TATCTGAGTCCTCCTCGGCGCT,sensor-assay potency score (higher = more potent),[3],-1.49
TTCCTCGCCTGCAGCATCTTGG,sensor-assay potency score (higher = more potent),[3],-0.775
TATCCGCACGATCACTCTCAGG,sensor-assay potency score (higher = more potent),[2],-1.62
TATGGTAAAGTCATTGATGAGG,sensor-assay potency score (higher = more potent),[2],-1.17
AATCGCTGTCTCTTGACTTTGT,sensor-assay potency score (higher = more potent),[2],0.0201
TTGCTTGCTGGTCTATTACTGA,sensor-assay potency score (higher = more potent),[2],-0.788
TGCTGGTCTATTACTGACCAAG,sensor-assay potency score (higher = more potent),[2],-1.63
TCACCTTGTTTTCTGCATCCTT,sensor-assay potency score (higher = more potent),[3],0.106
ACAAATTCTGTCCAATCGCTGT,sensor-assay potency score (higher = more potent),[2],-0.83
TATTATCTGTCTTTGAATCTTT,sensor-assay potency score (higher = more potent),[4],0.0737
TTGAATCTTTCTTAGCATCCTT,sensor-assay potency score (higher = more potent),[4],-0.0997
TAGTCATCTCCCGTCTCTCGGA,sensor-assay potency score (higher = more potent),[5],-0.952
TAGACCAACAGTATCTGCTCGC,sensor-assay potency score (higher = more potent),[6],0.515
TATGCAATAAGATCTCTGCCTG,sensor-assay potency score (higher = more potent),[7],-0.0706
TTTTGCTCTGTGATTCTTGAAC,sensor-assay potency score (higher = more potent),[8],-0.966
TTAAAAACAAAAATCACAGTTG,sensor-assay potency score (higher = more potent),[9],0.309
TCCTCTCGCAGCTTCTGCCAGT,sensor-assay potency score (higher = more potent),[9],-1.18
TTTACATCCACGCAACACTCAG,sensor-assay potency score (higher = more potent),[9],-1.07
TTGTAGTGTAGGTGGGTCGCGC,sensor-assay potency score (higher = more potent),[9],-0.607
TTCATTACAAACATTGCTCTAT,sensor-assay potency score (higher = more potent),[10],0.525
TACAGTAGTCAGCACATGCTGT,sensor-assay potency score (higher = more potent),[9],-0.0745
TTGAGGAAGTAGACCCGCGGGC,sensor-assay potency score (higher = more potent),[9],-0.647
TGTAGCTGACATTTACCACTGG,sensor-assay potency score (higher = more potent),[9],0.536
TAGCTGACATTTACCACTGGTT,sensor-assay potency score (higher = more potent),[9],-0.934
ATTCTTTTGAGCCAAAGCCTGG,sensor-assay potency score (higher = more potent),[11],-1.5
TTGACGTTGAGCGAGCCGCGCA,sensor-assay potency score (higher = more potent),[9],-0.861
TTGTAGAAGTTGGCATTGGTGT,sensor-assay potency score (higher = more potent),[11],-0.415
TCCATTTGTAGTGTAGGTGGGT,sensor-assay potency score (higher = more potent),[9],-0.0708
TTTGAGGAAGTAGACCCGCGGG,sensor-assay potency score (higher = more potent),[9],-0.969
TACTGCTCTGTCTTCATCCTCG,sensor-assay potency score (higher = more potent),[10],0.413
TATTGCTTCTTGAAAGTGGGAG,sensor-assay potency score (higher = more potent),[9],0.394
TTCCCTGACACAGTCAATGAAG,sensor-assay potency score (higher = more potent),[9],-1.14
TAATTCAGCTTCCATCTCCTTT,sensor-assay potency score (higher = more potent),[10],-0.368
TATGTGATGCCGGAGTCCTTGT,sensor-assay potency score (higher = more potent),[11],-1.17
TATATATCATCGTAGTACCTTG,sensor-assay potency score (higher = more potent),[10],-0.621
TTTATATCTTAGAACCTCCTCT,sensor-assay potency score (higher = more potent),[10],0.652
TTACATCCACGCAACACTCAGG,sensor-assay potency score (higher = more potent),[9],-0.32
